Laboratory results reported in PubChem BioAssay AID504339 (National Center for Advancing Translational Sciences (NCATS), 2011).
Hit rate of the full screen: of about 390,000 compounds, about 17,000 (4.4%) were called active. A call without a number means that no potency is given here. Not shown: some 8% with an inconclusive outcome. The sample as a whole holds a higher share of actives than the screen did. Unmarked numbers belong to inactive results. Calls come from the whole dose curve; as a rule, active = well fitted inhibition curve with a large enough effect; inconclusive = small, poorly fitted or top-dose-only effect; inactive = no such curve, though single readings can be large or run the other way.

biological target: Lysine-specific demethylase 4A (Homo sapiens) (UniProt O75164); assay: qHTS Assay for Inhibitors of JMJD2A-Tudor Domain; conditions: AlphaScreen JMJD2A-Tudor / H3K4me3 peptide binding; series mostly up to 114 µM; note: nearly all actives have a fitted effect of over 50% in size
Potency is the fitted concentration of half-maximal effect.

Chain of Lysine-specific demethylase 4A (Homo sapiens) (O75164 whole entry, looked up, the tested form may be a part): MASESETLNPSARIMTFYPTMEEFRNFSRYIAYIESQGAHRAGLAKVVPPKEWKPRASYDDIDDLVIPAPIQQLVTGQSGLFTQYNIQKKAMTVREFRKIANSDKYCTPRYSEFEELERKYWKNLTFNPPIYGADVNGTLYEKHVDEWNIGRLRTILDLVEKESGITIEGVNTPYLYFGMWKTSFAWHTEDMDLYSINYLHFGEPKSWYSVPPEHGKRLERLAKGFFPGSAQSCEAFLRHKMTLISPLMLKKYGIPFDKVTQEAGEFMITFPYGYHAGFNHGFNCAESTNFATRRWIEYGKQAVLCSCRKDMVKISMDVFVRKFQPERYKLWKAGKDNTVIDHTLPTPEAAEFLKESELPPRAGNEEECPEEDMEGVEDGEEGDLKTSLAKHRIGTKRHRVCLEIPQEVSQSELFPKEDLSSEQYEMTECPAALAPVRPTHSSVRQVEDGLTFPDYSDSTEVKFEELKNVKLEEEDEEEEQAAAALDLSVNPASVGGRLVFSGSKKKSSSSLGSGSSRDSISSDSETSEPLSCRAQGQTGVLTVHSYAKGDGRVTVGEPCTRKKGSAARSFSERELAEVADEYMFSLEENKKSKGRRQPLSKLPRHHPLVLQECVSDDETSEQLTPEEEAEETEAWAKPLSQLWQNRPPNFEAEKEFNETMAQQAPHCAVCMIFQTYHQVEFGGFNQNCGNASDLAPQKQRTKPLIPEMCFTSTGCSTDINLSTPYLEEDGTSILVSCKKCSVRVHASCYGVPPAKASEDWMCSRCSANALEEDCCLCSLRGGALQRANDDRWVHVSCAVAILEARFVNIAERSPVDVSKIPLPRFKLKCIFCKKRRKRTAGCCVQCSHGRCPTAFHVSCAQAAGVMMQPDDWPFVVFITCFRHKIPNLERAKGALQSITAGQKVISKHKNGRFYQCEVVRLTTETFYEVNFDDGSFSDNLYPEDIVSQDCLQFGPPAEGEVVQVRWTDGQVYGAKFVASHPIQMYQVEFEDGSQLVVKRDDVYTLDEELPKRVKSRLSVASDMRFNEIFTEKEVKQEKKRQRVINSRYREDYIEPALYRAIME

Row | SMILES | Potency | activity change, negative = inhibition
1 | CCOc1ccc(C2/C(=C(/O)c3ccc4c(c3)CC(C)O4)C(=O)C(=O)N2CCCn2ccnc2)cc1 (stereo not given) | inactive | 
2 | O=S(=O)(c1ccccc1)c1nc(-c2ccc(Cl)cc2Cl)oc1N1CCCCC1 | inactive | 
3 | Cc1ccc(NC(=O)CSc2nc3c([nH]c4ccccc43)c(=O)n2-c2ccccc2)c(C)c1 | inactive | 
4 | O=S(=O)(NC1CCCCC1)c1ccc(F)c2ccccc12 | inactive | 
5 | O=C(CSc1nc2c(c(=O)[nH]1)CN(Cc1ccc(F)cc1)CC2)Nc1ccccc1Cl | inactive | 
6 | CCN(C(=O)COC(=O)Cc1c(F)cccc1Cl)c1c(N)n(Cc2ccccc2)c(=O)[nH]c1=O | inactive | 
7 | COc1ccc(CCNC(=O)c2cnc3sc(N4CCCCCC4)nn3c2=O)cc1OC | inactive | 
8 | Cc1ccc2c(=O)c(C(=O)c3ccc(Cl)cc3)cn(CC(=O)NC3CCCCC3)c2n1 | inactive | 
9 | CC(=O)NNc1cc(=O)c2c(=O)n(C)c(=O)n(C)c2[nH]1 | 10 µM (active) | 
10 | CCOc1ccc(NC(=O)CSc2c3c(nc4ccccc24)CCCC3)cc1 | inactive | 
11 | Cc1ccc(NC(=O)CCN2C(=O)c3ccccc3C2=O)cc1C | inactive | 
12 | CC(=O)c1sc(N2C(=O)c3oc4ccccc4c(=O)c3C2c2ccc(C)cc2)nc1C (stereo not given) | inactive | 
13 | CCCCCn1c(=O)[nH]c2cc(C(=O)Nc3cc(C)cc(C)c3)ccc2c1=O | inactive | 
14 | CCC(CC)c1nn2cc(-c3ccccc3)nc2s1 | inactive | 
15 | COc1ccc(NC(=O)NC2CC3CCCC(C2)N3Cc2ccccc2)cc1 (stereo not given) | inactive | 
16 | O=C(N/N=C/c1cc(Cl)cc([N+](=O)[O-])c1O)C(O)(c1ccccc1)c1ccccc1 | 50.1 µM (active) | 
17 | CC(O)c1ccc(OCCN(C)c2ccccn2)cc1 (stereo not given) | inactive | 
18 | Cc1ccc(-c2noc(-c3nnn(-c4cccc(C(F)(F)F)c4)c3N)n2)cc1 | inactive | 
19 | CCN(C(=O)Cc1nc(N)n[nH]1)C1(C(=O)Nc2ccccc2)CCCCC1 | 100 µM (active) | 
20 | COCCn1c(SCC(=O)Nc2nc(C)cs2)nnc1C(C)C | inactive | 
21 | COc1ccc(OC)c(-n2c(-c3ccn[nH]3)n[nH]c2=S)c1 | 50.1 µM (active) | 
22 | Cc1ccc(NC(=O)Cn2cnc3nc4c(cc3c2=O)CCCC4)cc1Cl | inactive | 
23 | Cc1coc2c(O)cc3c(c12)OC1(N2CCCCC2)C(=O)NCCCC31 (stereo not given) | 20 µM (active) | 
24 | Cc1cc(C)cc(N(CC(=O)NC2CCCC2)C(=O)CCC(=O)Nc2nccs2)c1 | inactive | 
25 | CN1C2CCC1CC(NC(=O)c1ccc([N+](=O)[O-])cc1)C2 (stereo not given) | inactive | 

Row | SMILES | Potency | activity change, negative = inhibition
26 | Cc1ccc(C(C)C)cc1OCCN1CCCC1 | 79.4 µM (active) | 
27 | CCCCOCCCNC(=O)c1ccccc1OCC | inactive | 
28 | CC(C)C12CN3CC(C(C)C)(CN(C1)C3c1ccc(OCc3ccccc3)cc1)C2=O (stereo not given) | inactive | 
29 | CCN(CC)S(=O)(=O)c1ccc2c(c1)nc(CN(C)C(=O)Nc1ccc(Cl)cc1)n2C | inactive | 
30 | COc1ccc(CN2C(=O)C(NC(=O)c3cccc(C)c3)(C(F)(F)F)N=C2c2ccccc2)cc1 (stereo not given) | inactive | 
31 | O=S(=O)(c1ccc2c(c1)OCCO2)N1CCN(S(=O)(=O)c2cc(F)ccc2F)CC1 | inactive | 
32 | COc1ccc(Cc2nnc(NS(=O)(=O)Cc3ccccc3)s2)cc1 | inactive | 
33 | O=C1c2ccccc2-c2ncnc3c(N4CCOCC4)cc(N4CCOCC4)c1c23 | 44.7 µM (active) | 
34 | COc1ccc(Cn2ccnc2SCC(=O)NCc2ccco2)cc1 | inactive | 
35 | COc1ccc(NC(C(=O)Nc2cccc(C(C)=O)c2)c2ccccc2)cc1 (stereo not given) | 17.8 µM (active) | 
36 | c1ccc2c(CCN3CCNC[C@H]3Cc3cccc4ccccc34)cccc2c1 | 56.2 µM (active) | 
37 | COc1cccc(C(=O)NC2CCN(C#N)CC2)c1 | inactive | 
38 | CCCN(CCC)C(=O)C1CCCN(c2ncnc3c2nc2n3CCCCC2)C1 (stereo not given) | inactive | 
39 | CCOC(=O)c1ccc(NC(=O)Cn2c(=O)n(-c3ccc(C)cc3)c(=O)c3c2cnn3C)cc1 | inactive | 
40 | CC1CCN(S(=O)(=O)c2ccc3c(c2)N(CC(=O)NCc2ccccc2Cl)C(=O)CO3)CC1 | inactive | 
41 | Cc1ccc(Nc2nc3ccccc3nc2-n2nc(C)cc2C)c(Cl)c1 | inactive | 
42 | COc1ccc(/C=N/N=C2/C(=O)Nc3ccccc32)cc1O |  | -12.8% [at 11.4 µM]
43 | Cn1c(Nc2ccccc2)cc(=O)n(C)c1=O | inactive | 
44 | O=C(CNC(=O)c1ccc(Cl)cc1Cl)OC(C(=O)Nc1cc(C(F)(F)F)ccc1Cl)c1ccccc1 (stereo not given) | inactive | 
45 | COC(=O)c1ccc(OC)c(Cn2c(=O)n(Cc3ccccc3)c(=O)c3c2c2cc(OC)ccc2n3C)c1 | inactive | 
46 | Cc1ccc(NC2=C(c3ccc(C(F)(F)F)cc3)C(=O)c3ccccc32)cc1F | inactive | 
47 | COCCNc1ncnc2c1c(-c1ccccc1)cn2-c1ccc(C)c(Cl)c1 | inactive | 
48 | CCOC(=O)c1cc(-c2ccc(OC)c(S(=O)(=O)Nc3ccc(OC)cc3OC)c2)on1 | inactive | 
49 | O=C(CSc1nc(=O)[nH]c2c1CCCC2)Nc1cc(C(F)(F)F)ccc1Cl | inactive | 
50 | CCN1CCC2(CC1)N=C(c1ccc(F)cc1)C(=S)N2C(=O)c1ccc(C)cc1 | 31.6 µM (active) | 

Row | SMILES | Potency | activity change, negative = inhibition
51 | COc1c(Cl)cc(Cl)cc1C(=O)Nc1cccc2cccnc12 | inactive | 
52 | Cc1cc(NC(=O)c2cccc(Cl)c2)ccc1-c1cc2ccccc2oc1=O | inactive | 
53 | CCCCn1c(=S)[nH]c2cc(S(=O)(=O)N3CCCCC3)ccc21 | inactive | 
54 | COC(=O)c1ccc(NC(=O)C23CC4CC(C2)CC(n2cnc(Cl)n2)(C4)C3)cc1 | 56.2 µM (active) | 
55 | Cc1ccc(CCNC(=O)C2CCN(c3nnc(-n4cccc4CNc4ccc(C)cc4)s3)CC2)cc1 | inactive | 
56 | O=C(c1ccc(F)cc1)N1CCCC(C(=O)N2CCCCC2)C1 (stereo not given) | inactive | 
57 | CCOC(=O)COc1cc(OCC(=O)OCC)c2c(=O)cc(-c3ccccc3)oc2c1 | inactive | 
58 | C=C1c2c(Cl)ccc(O)c2C(O)=C2C(=O)[C@]3(O)C(O)=C(C(N)=O)C(=O)[C@@H](N(C)C)[C@@H]3[C@@H](O)C12 (stereo not given in full) | 2 µM (active) | 
59 | CN(C)CCCn1c(SCc2ccc(Cl)cc2)nnc1-c1ccncc1 | 20 µM (active) | 
60 | COCCNCCOCCOc1cccc(OC)c1 | inactive | 
61 | CCC(CO)Oc1cc(NCc2ccccc2)c2ncn(C3CCCC3)c2c1 (stereo not given) | 56.2 µM (active) | 
62 | Cc1cccc(NC(=O)c2cccc(S(=O)(=O)N3CCCC3)c2)n1 | inactive | 
63 | CCOC(=O)c1ccc(NC(=O)C2CC(=O)NC(=Nc3ccc(C)c(C)c3)S2)cc1 (stereo not given) | inactive | 
64 | CO/N=C(\N)c1ccc([N+](=O)[O-])cc1 | inactive | 
65 | CCN(C(=O)Cn1cnc2sc(C)c(S(=O)(=O)N3CCN(c4ncccn4)CC3)c2c1=O)c1ccccc1F | inactive | 
66 | O=C(N/N=C/c1cccc(OC(=O)c2ccc([N+](=O)[O-])cc2)c1)c1cccnc1 | inactive | 
67 | O=C(NCCCN1CCOCC1)c1cc(-c2ccc(Cl)cc2)on1 | inactive | 
68 | Cc1ccc(OCC(=O)Oc2ccccc2[N+](=O)[O-])cc1 | inactive | 
69 | CCc1nc(NCCO)c(C#N)c2c1CCCC2 | inactive | 
70 | CN(C(=O)CSc1nc2ccccc2n1Cc1ccccc1C#N)c1ccccc1 | inactive | 
71 | COc1cc(OC)cc(C(=O)Nc2c(C(=O)Nc3ccc(F)cc3)oc3ccccc23)c1 | inactive | 
72 | COc1cc(NC(=O)c2nn(-c3ccc(C)cc3)c(=O)c3c2c2ccccc2n3C)cc(OC)c1OC | inactive | 
73 | Cc1ccc(-n2c3nc(=O)[nH]c(=O)c-3cc3c(Cl)cccc32)cc1 | inactive | 
74 | Cc1cc(C)cc(NC(=O)CCS(=O)(=O)c2cc3c4c(c2)CCN4C(=O)CC3)c1 | inactive | 
75 | O=C(Nc1nnc(-c2ccccc2F)s1)c1ccccc1F | inactive | 

Row | SMILES | Potency | activity change, negative = inhibition
76 | CC(C)OC(=O)c1ccc(NCc2cc(O)ccc2O)cc1Cl | 10 µM (active) | 
77 | CCOc1ccc(S(=O)(=O)Nc2ccc3oc4c(c3c2)CC(C)CC4)cc1 (stereo not given) | inactive | 
78 | Cc1cccc2c1-c1sc(C(=O)Nc3ccc(F)cc3F)cc1CO2 | inactive | 
79 | COc1ccc(Cn2c(=O)c3oc4ccccc4c3n(CC(=O)Nc3ccc(F)cc3F)c2=O)cc1 | inactive | 
80 | Cc1ccc(C(=O)Nc2ccc(OCc3cc(=O)n4c(C)csc4n3)cc2)cc1 | inactive | 
81 | CCc1cccc(OC2OC(CO)C(O)C(O)C2NC(C)=O)c1 (stereo not given) | inactive | 
82 | CCOc1ccc(Nc2c(S(=O)(=O)c3ccccc3)cnc3ccccc23)cc1 | inactive | 
83 | O=C(NCc1ccccc1)C(=O)NCC(c1ccco1)S(=O)(=O)c1ccc(Cl)cc1 (stereo not given) | inactive | 
84 | COc1ccnc(Oc2ccccc2)c1-c1ncn[nH]1 | inactive | 
85 | COc1cc2nc(SCC(=O)Nc3ccccc3F)n3nc(-c4ccccc4)nc3c2cc1OC | inactive | 
86 | CCOC(=O)C1CCN(Cc2ccc(-c3ccccc3)cc2)CC1 | 17.8 µM (active) | 
87 | COc1ccc(C/C(C)=N/NC(=O)c2cc(C)oc2C)cc1 | inactive | 
88 | O=C(COC(=O)c1ccc(F)cc1F)Nc1ncccn1 | 28.2 µM (active) | 
89 | COc1ccccc1/C=C/C=N/NC(=O)CN1CCN(Cc2ccccc2)CC1 | inactive | 
90 | CCC(=O)N1CCc2cc(Br)cc(S(=O)(=O)CCC(=O)N3CCN(c4ccc(F)cc4)CC3)c21 | inactive | 
91 | Cc1ccc(C)c(N2CCN(C(=O)Cn3ncc4c(=O)oc5ccc(C)cc5c43)CC2)c1 | inactive | 
92 | O=C(CCc1nc(CN2CCN(S(=O)(=O)c3ccc(Br)cc3)CC2)no1)N1CCCCC1 | inactive | 
93 | COc1ccc(-c2cc(C(=O)Nc3sc4c(c3C(N)=O)CCCC4)no2)cc1 | inactive | 
94 | Cc1ccc2[nH]cc(CCCN3C(=O)c4ccccc4C3=O)c2c1 | 22.4 µM (active) | 
95 | CCOC(=O)c1ccc(NC2=CC(c3ccc(OCC)cc3)N(c3ccc(C(=O)OCC)cc3)C2=O)cc1 (stereo not given) | inactive | 
96 | Cc1ccc(NC(=O)CSc2nc3c(c(=O)[nH]2)CN(Cc2ccc4c(c2)OCO4)CC3)cc1C | inactive | 
97 | CC(C)Oc1ccc(NC(=O)c2cc3ccccc3o2)cc1 | inactive | 
98 | CC(=O)N1c2ccccc2N(Cc2ccc([N+](=O)[O-])cc2)C(=O)C1(C)C | inactive | 
99 | COc1ccc(OC)c(NC(=O)CSC2=Nc3ccccc3C3=NC(CC(=O)NCCc4ccccc4)C(=O)N23)c1 (stereo not given) | inactive | 
100 | c1ccc(C(=NNc2nc3ccccc3s2)c2ccccn2)cc1 | 31.6 µM (active) | 
